Compound activity deposited in PubChem BioAssay by National Center for Advancing Translational Sciences (NCATS).
In the library only some 13% were active in any assay of this set; here they are far more common.
G9a block – qHTS Assay for Inhibitors of Histone Lysine Methyltransferase G9a; Histone-lysine N-methyltransferase EHMT2 (Homo sapiens), Q96KQ7; Potency, µM (highest dose often 102 µM), for the others: at the top dose activity, negative = inhibition, actives largely listed as inhibitors; G9a H3K9 monomethylation, AlphaScreen, 2 h; hit rate 8.8% among 350,000; AID 504332, 2011; also: potency is read from the fitted curve at half-maximal effect; % is scaled to controls: 0 for no effect and ±100 for the full control effect; nearly all actives have a fitted effect of over 75% in size
Target sequence (Q96KQ7 913-1193 limits assumed): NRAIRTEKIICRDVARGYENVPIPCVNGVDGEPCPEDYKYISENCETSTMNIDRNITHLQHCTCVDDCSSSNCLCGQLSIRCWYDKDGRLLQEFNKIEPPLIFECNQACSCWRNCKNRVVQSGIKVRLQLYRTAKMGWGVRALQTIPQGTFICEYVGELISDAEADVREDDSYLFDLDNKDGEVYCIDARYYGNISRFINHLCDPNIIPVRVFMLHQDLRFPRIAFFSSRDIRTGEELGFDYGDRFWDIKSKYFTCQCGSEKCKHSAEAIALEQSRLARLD
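Methyltransferase reactions run at room temperature for 2 h (20 nM enzyme, 500 nM biotin-H3K9 peptide, 20 uM SAM) after a 15 min compound preincubation; product detected by AlphaScreen beads and anti-H3K9me1 antibody.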
Sfp PPTase inh – qHTS Assay for Inhibitors of Bacillus subtilis Sfp phosphopantetheinyl transferase (PPTase); 4'-phosphopantetheinyl transferase ffp (Bacillus subtilis), Q9F4F7; Biochemical Sfp PPTase activity, qHTS; Potency, µM, for the others: largest response in the series, negative = inhibition, actives largely listed as inhibitors; hit rate 3.5% among 310,000; AID 1490, 2009;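 also: the enzyme is Sfp with the accession as filed and its product quenches rhodamine fluorescence; potency is read from the fitted curve at half-maximal effect; 0% = enzyme reaction without inhibitor and -100% = no enzyme wells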
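Sfp 15 nM + cpd, 15 min RT; start w/ rhodamine-CoA 5 uM, BHQ-2-YbbR 12.5 uM (final); 50 mM Hepes pH 7.6, 10 mM MgCl2, 0.01% NP-40, 0.01% BSA; read 525/598 nm at 0 and 30 min.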
LMNA splice mod – qHTS Assay for Modulators of Lamin A Splicing; Potency, µM (series often up to 46.1 µM), for the others: top-dose ratio change, negative = inhibition, actives largely listed as inhibitors; AID 1487, 2009; hit rate 0.01% among 200,000; HeLa LMNA splicing GFP/RFP minigene ratio, 48 h; active = well fitted inhibition curve with a large enough effect in the signal ratio, with a control signal flat, not every such curve was filed as active; inconclusive = small, poorly fitted or top-dose-only effect, or effect the other way, or a change in a side signal; the % refers to the signal ratio; also: potency is read from the fitted curve at half-maximal effect; % is scaled to controls: 0 for no effect and ±100 for the full control effect
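S3 HeLa stable clones carrying a lamin A-EGFP splicing minigene plus DsRed2 were seeded at 600 cells/well in Opti-MEM with 2% FBS, pin-dosed and incubated 48 h at 37°C. Acumen cytometry (488 nm) gave the GFP/RFP total-intensity ratio.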
miR-21 reporter – qHTS Assay for Modulators of miRNAs and/orActivators of miR-21; HeLa miR-21 FLuc reporter, luciferase, 48 h; 340,000 tested, under 10 active; Potency, µM (titrated, usually from 38.3 µM), without a hit: at the top dose activity change, positive = activation, actives largely listed as activators;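 also: % of control where 0% means no effect; miR-21 action dims this reporter so a rising signal means less miR-21 action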
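Compounds were titrated across several concentrations (up to approximately 40 uM) and incubated 48 hours with HeLa miR-21-FLuc reporter cells (miR-21 target sequence downstream of FLuc, endogenous miR-21). Readout was firefly luciferase luminescence after lytic detection reagent.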
JMJD2E inh – qHTS Assay for Inhibitors of Human Jumonji Domain Containing 2E (JMJD2E) | AID 2147, 2009 | JMJD2E catalytic domain, FDH-coupled NADH fluorescence (FDH is formaldehyde dehydrogenase) | hit rate 1.6% among 230,000 | Lysine-specific demethylase 4E (Homo sapiens), B2RXH2 | Potency, µM (titrated, usually from 57.1 µM), for the others: at the highest dose activity change, negative = inhibition, most hits filed as inhibitors; active = well fitted inhibition curve with a large enough effect, not every such curve was filed as active; inconclusive = small, poorly fitted or top-dose-only effect, or another doubt; inactive = no such curve, though single readings can be large or run the other way;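 also: potency is read from the fitted curve at half-maximal effect; 0% = wells with enzyme and -100% = buffer wells without enzyme; nearly all actives have a fitted effect of over 50% in size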
Target sequence (B2RXH2 1-337 limits assumed): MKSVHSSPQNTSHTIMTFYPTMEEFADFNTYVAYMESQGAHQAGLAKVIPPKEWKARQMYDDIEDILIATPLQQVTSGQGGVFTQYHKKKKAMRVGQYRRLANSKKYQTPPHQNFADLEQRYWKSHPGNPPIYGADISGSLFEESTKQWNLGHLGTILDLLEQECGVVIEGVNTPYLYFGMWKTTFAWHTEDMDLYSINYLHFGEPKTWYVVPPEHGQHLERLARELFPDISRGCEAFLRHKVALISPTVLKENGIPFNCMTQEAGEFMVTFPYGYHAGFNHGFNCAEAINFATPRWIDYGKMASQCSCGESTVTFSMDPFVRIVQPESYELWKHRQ
ALDH1A1 inh – qHTS Assay for Inhibitors of Aldehyde Dehydrogenase 1 (ALDH1A1); Aldehyde dehydrogenase 1A1 (Homo sapiens), P00352; Purified ALDH1A1, NADH fluorescence, propionaldehyde substrate; Potency, µM (series often up to 75.3 µM), for the others: at the highest dose activity, negative = inhibition, hits mostly inhibitors; hit rate 7.3% among 220,000; AID 1030, 2008; active = well fitted inhibition curve with a large enough effect, not every such curve was filed as active; inconclusive = small, poorly fitted or top-dose-only effect, or another doubt; inactive = no such curve, though single readings can be large or run the other way;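 also: potency is read from the fitted curve at half-maximal effect; plate controls were no enzyme wells and a reference inhibitor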
An asterisk follows results filed as active; [ ] = dose if it differs, or a comment. Unless noted, calls follow the shape of the dose curve; as a rule, active = well fitted curve in the direction sought with a large enough effect; inconclusive = small, poorly fitted or top-dose-only effect, or another doubt; inactive = no such curve, though single readings can be large; an effect the other way counts as inactive or inconclusive.

COc1cc(NC(=O)Cn2nc(-c3ccc(F)cc3)ccc2=O)ccc1-n1cnnn1 was read as G9a block -4.6%, Sfp PPTase inh -16.9%, LMNA splice mod inconclusive, miR-21 reporter -3.2%, JMJD2E inh 0.7% and ALDH1A1 inh inconclusive.
Screening CCN1CCN(CCCNC(=O)c2cc3c(s2)-c2c(C)cccc2OC3)CC1 returned G9a block 2.3%[59 µM] and miR-21 reporter 28.5%.
`CCOc1ccc(C(C)C)cc1S(=O)(=O)N1CCOCC1` gave G9a block -5.8%, Sfp PPTase inh 9.9%, miR-21 reporter -4.6%, JMJD2E inh 4.8% and ALDH1A1 inh 8.91µM*.
Cc1ccccc1NC(=O)CCSc1nnnn1-c1ccccc1 was read as G9a block 22.1%[59 µM], Sfp PPTase inh -12.3%, LMNA splice mod -15.7%, miR-21 reporter -2.1%, JMJD2E inh -1.3% and ALDH1A1 inh 8.91µM*.
For CCc1nc(SCC(=O)c2cc(C)ccc2C)n[nH]1 the results were G9a block inconclusive, Sfp PPTase inh 56.2µM*, LMNA splice mod 2.9%, miR-21 reporter -7.1%, JMJD2E inh inconclusive and ALDH1A1 inh inconclusive.
`COc1ccc(OCCC(=O)OCC(=O)NCCC2=CCCCC2)cc1` gave G9a block -19.2%, Sfp PPTase inh 4.3%, LMNA splice mod inconclusive, miR-21 reporter 0.6%, JMJD2E inh -3.3% and ALDH1A1 inh 12.6µM*.
For Cc1nc(SCC(=O)Nc2c(C)n(C)n(-c3ccccc3)c2=O)c(C#N)c(C)c1C the results were G9a block 18.6%[12.7 µM].
Screening COc1ccc(CCN(C)C2CCCN(S(=O)(=O)c3ccccc3)C2)cc1OC (stereo not given) returned Sfp PPTase inh -2.0% and miR-21 reporter -0.5%.
`Cn1ccc2ccc(C3=CC(=O)C[C@H](c4ccc(F)cc4)C3)cc21` gave G9a block -13.6%[0.501 µM].
CCOC(=O)C1CCN(C(=O)c2cc(COc3ccc(OC)c4ccccc34)on2)CC1 was read as G9a block 44.7µM*, Sfp PPTase inh -1.1% and miR-21 reporter -53.9%.
Cc1noc(C)c1C(=O)N1CCC2(CCCN(C(=O)Nc3cccc(F)c3)C2)CC1 was read as G9a block 0.7%[12.7 µM], Sfp PPTase inh 9.3% and ALDH1A1 inh 3.4%.
For COc1ccc(NC(=O)Cc2coc3cc(C)c(C(C)C)cc23)cc1S(=O)(=O)N1CCOCC1 the results were G9a block 10µM*, Sfp PPTase inh -1.4%, LMNA splice mod inconclusive, miR-21 reporter 23.8%, JMJD2E inh inconclusive and ALDH1A1 inh 22.4µM*.
For COc1ccc(CC(=O)NN2C(=O)c3ccccc3C2=O)cc1 the results were G9a block -2.8%, Sfp PPTase inh 5.0%, LMNA splice mod -2.1%, miR-21 reporter 0.4%, JMJD2E inh 9.4% and ALDH1A1 inh 8.6%.
Screening Cc1ccccc1-c1nc(CS(=O)CC(=O)NC2CCCC2)c(C)o1 (stereo not given) returned G9a block 79.4µM*, Sfp PPTase inh 8.0% and miR-21 reporter -2.2%.
`C/C=C1\C(=O)CC2C3CCC4=CC(=O)CC[C@]4(C)C3CC[C@]12C` (stereo not given in full) gave G9a block 21.8%[12.7 µM], Sfp PPTase inh -6.3%, LMNA splice mod -16.1%, JMJD2E inh 2.7% and ALDH1A1 inh 4.3%.
`COCCNc1nnc(SCC(=O)N(C)c2c(N)n(Cc3ccccc3)c(=O)[nH]c2=O)s1` gave G9a block 22.4µM*.
Screening Cc1ccc(C(C#N)c2ccc(Cl)nn2)cc1 (stereo not given) returned G9a block 1.5%, Sfp PPTase inh 16.7%, LMNA splice mod -4.8%[46 µM], miR-21 reporter 2.3%, JMJD2E inh 4.4% and ALDH1A1 inh 8.91µM*.
COc1ccc(/C=C2\Sc3ccc(C(=O)N4CCCC4)cc3N(C)C2=O)cc1OC was read as G9a block 44.7µM*, Sfp PPTase inh -23.4% and miR-21 reporter -9.8%.
For CN(C)c1ccc(C(=S)N2CCN(C(=S)Nc3ccccc3)CC2)cc1 the results were G9a block inconclusive, Sfp PPTase inh 19.5%, LMNA splice mod -8.8%[46 µM], miR-21 reporter -2.7%, JMJD2E inh 5.5% and ALDH1A1 inh inconclusive.
`Cc1ccc(N=Nc2c(C)[nH]n(C(N)=S)c2=O)cc1` gave G9a block 11.0%, Sfp PPTase inh -15.9%, miR-21 reporter -27.5%, JMJD2E inh 0.7% and ALDH1A1 inh inconclusive.
`CCOc1ccc(-c2nc(SC(C(C)=O)C(=O)N(C)C)c3c(=O)n(C)c(=O)n(C)c3n2)cc1` (stereo not given) gave G9a block 0.2%[59 µM], LMNA splice mod 7.2%[46 µM] and miR-21 reporter -2.4%.
COc1ccccc1N(C)S(=O)(=O)c1ccc(C(=O)NC2=NCCS2)cc1 was read as G9a block -21.8%[59 µM], Sfp PPTase inh 13.9%, LMNA splice mod -5.8%, miR-21 reporter -2.3%, JMJD2E inh 1.5% and ALDH1A1 inh -4.0%.
CCOC(=O)c1cc(S(=O)(=O)Nc2ccccc2OCC)[nH]n1 was read as G9a block 8.91µM*, LMNA splice mod -16.8%[46 µM] and miR-21 reporter 0.6%.
Screening COC(=O)c1c(C)oc2c1cc(NS(=O)(=O)c1cccs1)c1ccccc12 returned G9a block inconclusive, Sfp PPTase inh -14.5%, LMNA splice mod 3.4%, miR-21 reporter 0.8%, JMJD2E inh -4.2% and ALDH1A1 inh 7.94µM*.
Screening COc1cc(/C=N/NC(=O)C(C)Nc2n[nH]c(=O)[nH]c2=O)cc(OC)c1O (stereo not given) returned G9a block 35.5µM*, Sfp PPTase inh -5.8%, LMNA splice mod -7.2%, miR-21 reporter -8.2%, JMJD2E inh -24.6% and ALDH1A1 inh -2.9%.
CCc1cccc2nc3c(c([Si](CC)(CC)CC)c12)Cn1c-3cccc1=O was read as Sfp PPTase inh 79.4µM*, JMJD2E inh inconclusive and ALDH1A1 inh inconclusive.
CCOc1ccc(C(=O)CC(C(=O)O)N2CCCCC2)cc1 (stereo not given) was read as G9a block 11.5%[12.7 µM].
Screening Cc1cc(C(=O)CSc2ncccn2)c(C)n1Cc1ccco1 returned G9a block 44.7µM*, Sfp PPTase inh 56.2µM*, miR-21 reporter -36.3%, JMJD2E inh inconclusive and ALDH1A1 inh inconclusive.
